# Measurements taken from the antibiotic and cytotoxicity screens of Wong et al. (2023).
# In all, about 39,000 compounds went through this assay and about 3,300 (8.5%) were called active. The list comes from a sample in which actives are over-represented; it also holds similar structures and randomly drawn compounds.
# Tested on: HepG2
# Assay: cytotoxicity call (relative viability < 0.9)
# Conditions: 10 µM
row,Compound,cytotoxicity call
1,C[C@@H]1CCCCO[C@H](CN(C)Cc2ccccc2)[C@@H](C)CN([C@@H](C)CO)C(=O)c2cc(NC(=O)CCCCCC(=O)Nc3ccccc3N)ccc2O1,inactive
2,C=CC[C@@H](CC(=O)N(CCO)Cc1ccccc1)C(=O)N[C@@H](COC(=O)[C@H](CC=C)Cc1ccc(F)cc1)Cc1c[nH]c2ccccc12,active
3,COc1cccc(CNC(=O)C[C@@H]2C=C[C@H](NC(=O)C3CCOCC3)[C@H](CO)O2)c1,inactive
4,C[C@@H]1CCCCO[C@H](CN(C)C(=O)C2CCCCC2)[C@@H](C)CN([C@@H](C)CO)C(=O)c2cc(NC(=O)CCC(F)(F)F)ccc2O1,inactive
5,C[C@H](CO)N1C[C@H](C)[C@@H](CN(C)Cc2ccc(C(F)(F)F)cc2)Oc2ccc(NS(=O)(=O)c3ccc(Cl)cc3)cc2C1=O,active
6,C[C@H]1CN([C@@H](C)CO)C(=O)c2cc(NC(=O)Nc3ccc(F)cc3)ccc2O[C@@H]1CN(C)Cc1ccc(-c2ccccc2)cc1,inactive
7,O=C(O)CNC(=O)C(=O)O,active
8,OCc1ccccc1O[C@@H]1O[C@H](CO)[C@@H](O)[C@H](O)[C@H]1O,inactive
9,C[C@@H]1CCCCO[C@@H](CN(C)Cc2ccc(C(F)(F)F)cc2)[C@H](C)CN([C@@H](C)CO)C(=O)c2cc(NC(=O)Nc3ccc4c(c3)OCO4)ccc2O1,active
10,CC(C)NC(=O)Nc1ccc2c(c1)CC(=O)N([C@H](C)CO)C[C@@H](C)[C@H](CN(C)C(=O)NC1CCCCC1)O2,inactive
11,C[C@H](CO)N1C[C@H](C)[C@@H](CN(C)S(=O)(=O)c2ccc(F)cc2)Oc2cc(C#Cc3ccncc3)ccc2S1(=O)=O,inactive
12,C[C@@H]1CCCCO[C@@H](CN(C)C(=O)NC2CCCCC2)[C@@H](C)CN([C@@H](C)CO)C(=O)c2cc(NS(=O)(=O)c3cccs3)ccc2O1,inactive
13,COc1ccc(S(=O)(=O)Nc2cccc3c2O[C@@H](CN(C)C(=O)Nc2c(C)noc2C)[C@H](C)CN([C@@H](C)CO)C3=O)cc1,inactive
14,O=C(Nc1ccc(C(F)(F)F)cc1)Nc1ccc2c(c1)[C@H]1C[C@@H](CC(=O)N3CCc4ccccc4C3)O[C@H](CO)[C@H]1O2,active
15,O=C(NO)c1cccc(C(=O)N/N=C/c2cc(I)cc(I)c2O)c1,inactive
16,O=C(Nc1ccc(-c2nc3ccc(NC(=O)c4ccc(Cl)cc4)cc3[nH]2)cc1)c1ccc(Cl)cc1,active
17,C[C@@H]1CCCCO[C@H](CN(C)C(=O)Cc2ccccc2)[C@@H](C)CN([C@H](C)CO)C(=O)c2cc(NC(=O)Nc3ccc(F)cc3)ccc2O1,inactive
18,COCC(=O)Nc1ccc2c(c1)OC[C@H](C)N(C(=O)Cc1ccccn1)C[C@H](C)[C@H](OC)CN(C)C2=O,inactive
19,Cc1noc(C)c1S(=O)(=O)Nc1ccc2c(c1)CC(=O)N([C@@H](C)CO)C[C@@H](C)[C@@H](CN(C)Cc1ccc3c(c1)OCO3)O2,inactive
20,C[C@@H]1CN([C@H](C)CO)C(=O)c2cc(NS(=O)(=O)c3cn(C)cn3)ccc2O[C@@H]1CN(C)C(=O)Nc1ccccc1,inactive
21,C[C@@H]1CN([C@H](C)CN(C)C)C(=O)c2cc(NC(=O)Cc3cn(C)c4ccccc34)ccc2O[C@H]1CN(C)S(=O)(=O)c1ccc(Cl)cc1,active
22,Cc1ccc(S(=O)(=O)Nc2ccc3c(c2)C(=O)N([C@H](C)CO)C[C@H](C)[C@@H](CN(C)C(=O)Cc2ccccc2)OCCCC[C@H](C)O3)cc1,inactive

row,Compound,cytotoxicity call
1,C[C@@H]1CCCCO[C@H](CN(C)C(=O)Nc2ccc(F)cc2)[C@H](C)CN([C@@H](C)CO)C(=O)c2cc(NC(=O)Nc3ccc4c(c3)OCO4)ccc2O1,inactive
2,C=CC1=C(C)C2=NC/1=C\C1=NC(=C\C3=NC(=C\C4=NC(=C\2)/C(C)=C4CCC(=O)O)/C(CCC(=O)O)=C3C)/C(C=C)=C1C,inactive
3,C[C@@H]1CCCCO[C@H](CN(C)C(=O)Nc2ccc(C(F)(F)F)cc2)[C@@H](C)CN([C@@H](C)CO)C(=O)c2cc(NC(=O)Cc3ccccc3)ccc2O1,inactive
4,Cc1noc(C)c1NC(=O)Nc1ccc2c(c1)C(=O)N([C@@H](C)CO)C[C@H](C)[C@H](CN(C)CC1CCCCC1)OCCCC[C@@H](C)O2,inactive
5,C[C@H](CO)N1C[C@H](C)[C@H](CN(C)S(=O)(=O)c2ccc(C#N)cc2)Oc2ncc(C#Cc3cccc(F)c3)cc2C1=O,inactive
6,COc1ccc(cc1)NC(=O)N1CC[C@]2(CC1)CN([C@@H](CO)c1[nH]c3cc(ccc3c12)OC)C(=O)CN1CCOCC1,inactive
7,C[C@H](CO)N1C[C@H](C)[C@H](CN(C)C(=O)C2CCCCC2)Oc2cc(C#Cc3ccncc3)ccc2S1(=O)=O,active
8,CC(C)NC(=O)N(C)C[C@H]1OCCCC[C@@H](C)Oc2ccc(NS(C)(=O)=O)cc2C(=O)N([C@@H](C)CO)C[C@H]1C,inactive
9,O=C(C[C@H]1C=C[C@H](NC(=O)CN2CCOCC2)[C@@H](CO)O1)NCc1cccc(F)c1,inactive
10,C[C@H]1CN([C@@H](C)CO)C(=O)c2cc(NC(=O)Nc3ccc(C(F)(F)F)cc3)ccc2O[C@@H]1CN(C)Cc1ccccc1,inactive
11,COC(=O)C1=C2CC[C@H](CO)NC(=O)N[C@@H](Cc3ccccc3)C(=O)NCc3cn(nn3)C[C@H](Cc3ccccc3)NC(=O)c3oc(c(C(=O)OC)c3C(=O)OC)CC[C@H](CO)NC(=O)N[C@@H](Cc3ccccc3)C(=O)NCc3cn(nn3)C[C@H](Cc3ccccc3)NC(=O)C(=C1C(=O)OC)O2,inactive
12,C[C@@H]1CN([C@H](C)CO)C(=O)c2c(c3ccccc3n2C)-c2ccccc2CO[C@@H]1CN(C)S(=O)(=O)c1cn(C)cn1,inactive
13,COc1ccc(S(=O)(=O)N(C)C[C@H]2OCCCC[C@H](C)Oc3ccc(NC(=O)CCC(F)(F)F)cc3C(=O)N([C@@H](C)CO)C[C@@H]2C)cc1,inactive
14,CC(O)C(=O)Nc1c(I)c(C(=O)NC(CO)CO)c(I)c(C(=O)NC(CO)CO)c1I (stereo not given),inactive
15,C[C@@H]1CN([C@@H](C)CO)C(=O)Cc2cc(NS(=O)(=O)c3cccs3)ccc2O[C@H]1CN(C)S(=O)(=O)c1cccs1,inactive
16,C[C@H]1CN([C@@H](C)CO)C(=O)c2cccc(NC(=O)c3nc4ccccc4s3)c2O[C@H]1CN(C)Cc1ccc(Oc2ccccc2)cc1,active
17,C[C@@H]1CN([C@H](C)CO)C(=O)Cc2cc(NC(=O)Nc3cccc4ccccc34)ccc2O[C@H]1CN(C)C(=O)Nc1cccc2ccccc12,inactive
18,COc1ccc(NC(=O)N(C)C[C@H]2OCCCC[C@@H](C)Oc3ccc(NS(=O)(=O)c4ccc(C)cc4)cc3C(=O)N([C@@H](C)CO)C[C@@H]2C)cc1,inactive
19,C[C@H](CO)N1C[C@H](C)[C@H](CN(C)S(=O)(=O)c2ccc(Cl)cc2)Oc2ccc(N(C)C)cc2CC1=O,active
20,CC(=O)OCC(=O)O[C@@H]1[C@H]2[C@@H](OC(=O)c3ccccc3)[C@@H](C)C[C@]2(O)[C@H](OC(C)=O)[C@@]2(C)[C@H](OC(C)=O)[C@]1(OC(C)=O)C[C@H]1C(=O)C(C)(C)C[C@@H]12,inactive
21,C[C@@H]1CN([C@H](C)CO)C(=O)c2cc(NC(=O)CCC(F)(F)F)ccc2O[C@@H](C)CCCCO[C@H]1CN(C)Cc1ccncc1,inactive
22,C[C@@H]1CCCCO[C@@H](CN(C)Cc2ccc(Cl)c(Cl)c2)[C@H](C)CN([C@H](C)CO)C(=O)c2cc(NS(=O)(=O)c3ccc(Cl)cc3)ccc2O1,active

row,Compound,cytotoxicity call
1,C[C@@H]1CN([C@H](C)CO)C(=O)c2cc(C#Cc3ccccc3F)cnc2O[C@H]1CN(C)S(=O)(=O)c1ccccc1F,inactive
2,Cc1noc(C)c1S(=O)(=O)N(C)C[C@@H]1Oc2ccc(NS(=O)(=O)c3ccc(F)cc3)cc2CC(=O)N([C@H](C)CO)C[C@@H]1C,inactive
3,COc1ccc(NC(=O)N(C)C[C@H]2OCCCC[C@@H](C)Oc3ccc(NC(=O)Nc4c(C)noc4C)cc3C(=O)N([C@@H](C)CO)C[C@H]2C)cc1,inactive
4,C[C@H](CO)N1C[C@H](C)[C@H](CN(C)S(=O)(=O)c2cn(C)cn2)Oc2cc(C3=CCCCC3)ccc2S1(=O)=O,inactive
5,C[C@@H]1CN([C@@H](C)CO)C(=O)c2cc(NC(=O)Nc3cccc4ccccc34)ccc2O[C@@H](C)CCCCO[C@H]1CN(C)Cc1ccccc1,active
6,COc1ccc2c(=O)ccoc2c1,inactive
7,Cn1cnc(S(=O)(=O)N2C[C@@H](O)COC[C@H]3O[C@H](CC(=O)NCc4cc(F)cc(F)c4)CC[C@@H]32)c1,inactive
8,Nc1ncnc2c1ncn2[C@@H]1O[C@H](CO)[C@@H](O)[C@H]1O,inactive
9,C[C@@H]1CN([C@@H](C)CO)C(=O)Cc2cc(NS(=O)(=O)c3cn(C)cn3)ccc2O[C@@H]1CN(C)Cc1ccc(C(=O)O)cc1,inactive
10,C[C@@H]1CCCCO[C@H](CN(C)C)[C@@H](C)CN([C@H](C)CO)C(=O)c2cc(NC(=O)CCCN(C)C)ccc2O1,inactive
11,C[C@@H]1CN([C@H](C)CO)C(=O)c2cc(NC(=O)CCN3CCOCC3)ccc2O[C@@H]1CN(C)C(=O)Nc1ccccc1,inactive
12,Nc1nc(Cl)nc2c1ncn2[C@H]1C[C@@H](O)[C@@H](CO)O1,inactive
13,C[C@@H]1CN([C@@H](C)CO)C(=O)c2cc(NC(=O)Nc3ccc(C(F)(F)F)cc3)ccc2O[C@@H]1CN(C)C(=O)Nc1cccc2ccccc12,inactive
14,CSc1nc(C)cc(OCCO)n1,inactive
15,CC(C)[C@H](NC=O)C(=O)OC[C@H](O)[C@H](O)[C@H](O)[C@H](O)COC(=O)[C@H](NC=O)C(C)C,inactive
16,C[C@H](CO)N1C[C@H](C)[C@@H](CN(C)Cc2ccc(-c3ccccc3)cc2)Oc2c(NS(=O)(=O)c3ccc(F)cc3)cccc2C1=O,active
17,COCCNC(=O)C[C@@H]1CC[C@H]2[C@@H](COC[C@@H](O)CN2S(=O)(=O)c2ccccc2C)O1,inactive
18,C[C@H](CO)N1C[C@H](C)[C@@H](CN(C)C(=O)Cc2ccccc2)OCCCC[C@H](C)Oc2ccc(NS(=O)(=O)c3cccs3)cc2C1=O,inactive
19,Cc1ccc(S[C@]2(C(=O)NC3CC3)CC(=O)N(Cc3ccccc3C(F)(F)F)[C@@H]2c2ccc(CO)cc2)cc1,inactive
20,C[C@H]1CN([C@@H](C)CO)C(=O)c2cccc(NS(=O)(=O)c3ccc(F)cc3)c2O[C@@H]1CN(C)Cc1ccncc1,inactive
21,COc1ccc(NC(=O)N(C)C[C@@H]2OCCCC[C@H](C)Oc3ccc(NS(=O)(=O)c4ccc(F)cc4)cc3C(=O)N([C@@H](C)CO)C[C@@H]2C)cc1,inactive
